Structures can show the parent of a compound that is named as a salt. Among all 2,100 compounds or so, about 180 (8.6%) showed an effect of 50% or more. Many of the other results were omitted from the sample, so strong results are more common in it than they were.
tested on: MOLM1 and UCSD/AML1 (averaged); test: cell viability relative to DMSO control (POC); higher = less growth inhibition; conditions: 1 µM; 72 h
Procedure: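 Primary viability screen in the 3q26 EVI1-high AML cell lines MOLM1 and UCSD/AML1 (1.5e3 cells/well, 384-well), compounds at 1 uM for 72 h. ATP CellTiter-Glo read-out given as percent of viable cells over DMSO control (POC), averaged over duplicates. DMSO was the negative control and 5 uM etoposide the positive control. This mapping covers the MicroSource Spectrum and Selleck anticancer libraries (drug names).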

Compared with `CC(C)C[C@@H]1NC(=O)[C@H](CCCN)NC(=O)[C@H](C(C)C)NC(=O)[C@H](Cc2ccc(O)cc2)N[C@@H](CCC(=O)O)C(=O)N[C@@H](CC(N)=O)C(=O)[C@@H](Cc2ccccc2)NC(=O)[C@H](Cc2ccccc2)NC(=O)[C@@H]2CCCN2C(=O)[C@@H](Cc2ccccc2)NC1=O`, `CC[C@H](C)[C@H](N)C1=N[C@H](C(=O)N[C@@H](CC(C)C)C(=O)N[C@H](CCC(=O)O)C(=O)N[C@H](C(=O)N[C@H]2CCCCNC(=O)[C@H](CC(N)=O)NC(=O)[C@@H](CC(=O)O)NC(=O)[C@H](Cc3cnc[nH]3)NC(=O)[C@@H](Cc3ccccc3)NC(=O)[C@H]([C@@H](C)CC)NC(=O)[C@@H](CCCN)NC2=O)[C@@H](C)CC)CS1` is higher in cell viability: 13% for the first, 94.8% for the second.

First: CC1=C(CCC(=O)O)c2cc3[nH]c(cc4nc(cc5[nH]c(cc1n2)c(C)c5C(C)O)C(C)=C4C(C)O)c(C)c3CCC(=O)O (stereo not given)
Second: Cc1cc(OC(=O)c2c(C)cc(O)cc2O)cc(O)c1C(=O)O
The cell viability of the first is higher: 107% for the first, 103% for the second.

Going from `COc1cc(O)c2c(c1)C(=O)c1cc(C)cc(O)c1C2=O` to `COc1cc2c(cc1OC)-c1c(oc3cc(O)cc(O)c3c1=O)CO2`, the cell viability rises from 94.9% to 103%.

Going from `O=C(/C=C/c1ccc(O)c(O)c1)O[C@H](Cc1ccc(O)c(O)c1)C(=O)O` to `Oc1cc(O)c2c(c1)O[C@H](c1ccc(O)c(O)c1)[C@H](O)C2`, the cell viability falls from 104% to 96.7%.

Going from `CNC(=O)c1cc(Oc2ccc(NC(=O)Nc3ccc(Cl)c(C(F)(F)F)c3)c(F)c2)ccn1` [Regorafenib (BAY 73-4506)] to `CNC(=O)c1cc(Oc2ccc(NC(=O)Nc3ccc(Cl)c(C(F)(F)F)c3)cc2)ccn1` [Sorafenib (Nexavar)], the cell viability rises from 28.9% to 59.7%.

First: CNC(=O)c1cc(Oc2ccc(NC(=O)Nc3cc(C(C)(C)C)nn3-c3ccc4ncccc4c3)c(F)c2)ccn1 [DCC-2036 (Rebastinib)]
Second: Cc1ccc(-n2nc(C(C)(C)C)cc2NC(=O)Nc2ccc(OCCN3CCOCC3)c3ccccc23)cc1 [BIRB 796 (Doramapimod)]
The cell viability of the first is lower: 24.6% for the first, 85.1% for the second.

First: Nc1ccccc1C(=O)CC(N)C(=O)O (stereo not given)
Second: CCCCC(=O)Oc1ccccc1C(=O)O
The cell viability of the first is lower: 98.1% for the first, 115% for the second.

Compared with `CC(C)=CCC[C@@H](C)[C@@H]1CC[C@]2(C)C3=C(CC[C@@]12C)[C@@]1(C)CC[C@H](O)C(C)(C)[C@@H]1CC3`, `CC1(C)[C@@H](O)CC[C@]2(C)[C@H]3C(=O)C=C4[C@@H]5C[C@@](C)(C(=O)O)CC[C@]5(C)CC[C@@]4(C)[C@]3(C)CC[C@@H]12` is lower in cell viability: 97.6% for the first, 95.5% for the second.

First: COc1cc(OC)c2ccc(=O)oc2c1
Second: COc1ccc2c(=O)c(CC(=O)O)coc2c1
The cell viability of the first is higher: 99.1% for the first, 98.6% for the second.

Compared with `COc1cc(OC)c2c(c1Cl)O[C@@]1(C(=O)CC(=O)C[C@H]1C)C2=O`, `COC1=C(O)C(=O)c2c(cc3oc(C(C)=O)c(O)c3c2O)C1=O` is lower in cell viability: 102% for the first, 86.8% for the second.

Compared with `Cc1ccc(C(=O)Nc2ccc(CN3CCN(C)CC3)c(C(F)(F)F)c2)cc1C#Cc1cnc2cccnn12`, `O=C(Nc1cccnc1)N1CCC(Cc2cccc(Oc3ccc(C(F)(F)F)cn3)c2)CC1` is higher in cell viability: 4.31% for the first, 56.7% for the second.

First: CS(=O)(=O)N1CCN(Cc2cc3nc(-c4cccc5[nH]ncc45)nc(N4CCOCC4)c3s2)CC1 [Pictilisib (GDC-0941)]
Second: Fc1cc(-c2cccc3ncc(-c4cnn(C5CCNCC5)c4)nc23)cc(F)c1CN1CCOCC1
The cell viability of the first is higher: 51.1% for the first, 24.6% for the second.

First: CC1(C)C(=O)C=C[C@]2(C)[C@H]3CC[C@@]4(C)[C@H](c5ccoc5)OC(=O)[C@H]5O[C@]54[C@]3(C)C(=O)C[C@@H]12
Second: COC(=O)C[C@H]1C(C)(C)[C@@H](OC(C)=O)[C@@H]2CC3C4CC(=O)O[C@@H](c5ccoc5)[C@]4(C)CCC3[C@@]1(C)C2=O (stereo not given in full)
The cell viability of the first is lower: 84.7% for the first, 88.1% for the second.

Compared with `COc1ccc2c(c1)O[C@H]1c3ccc(OC)cc3OC[C@@H]21`, `COc1ccc2c(=O)c(-c3ccc(O)cc3)coc2c1` is lower in cell viability: 105% for the first, 84.7% for the second.

Going from `Cc1cc2c(F)c(Oc3ncnn4cc(OC[C@@H](C)O)c(C)c34)ccc2[nH]1` to `Cc1cccc2c3c(ccc12)C1=C(C(=O)C3=O)[C@@H](C)CO1`, the cell viability rises from 89.6% to 98.4%.

First: O=C(/C=C/c1cccnc1)NCCCCC1CCN(C(=O)c2ccccc2)CC1
Second: O=C(O)c1cccnc1
The cell viability of the first is lower: 12% for the first, 95% for the second.

First: COc1c(O)cc(O)cc1O
Second: COc1cc(O)ccc1C(C)=O
The cell viability of the first is higher: 98.8% for the first, 97.9% for the second.

Compared with `O=C(O)CC[C@H]1CC[C@@](c2cc(F)ccc2F)(S(=O)(=O)c2ccc(Cl)cc2)CC1`, `O=C(O)c1cc(-c2ccc(F)cc2F)ccc1O` is higher in cell viability: 71% for the first, 112% for the second.

First: CC1(C)CCC(c2ccc(Cl)cc2)=C(CN2CCN(c3ccc(C(=O)NS(=O)(=O)c4ccc(N[C@H](CCN5CCOCC5)CSc5ccccc5)c(S(=O)(=O)C(F)(F)F)c4)cc3)CC2)C1 [ABT-263 (Navitoclax)]
Second: CN(C)CC[C@H](CSc1ccccc1)Nc1ccc(S(=O)(=O)NC(=O)c2ccc(N3CCN(Cc4ccccc4-c4ccc(Cl)cc4)CC3)cc2)cc1[N+](=O)[O-]
The cell viability of the first is lower: 6.23% for the first, 32.3% for the second.

First: NC1(C(=O)O)CCC1
Second: CC(=O)/C=C\[C@@H]1[C@@]2(C)CCCC(C)(C)C2CC[C@@]1(C)O (stereo not given in full)
The cell viability of the first is higher: 102% for the first, 99.2% for the second.

Going from `OC[C@H]1O[C@@](CO)(O[C@H]2O[C@H](CO)[C@@H](O)[C@H](O)[C@H]2O)[C@@H](O[C@H]2O[C@H](CO)[C@@H](O)[C@H](O)[C@H]2O)[C@@H]1O` to `C[C@@H]1O[C@@H](O[C@H]2[C@H](Oc3cc(O)c4c(=O)cc(-c5ccc(O)cc5)oc4c3)O[C@H](CO)[C@@H](O)[C@@H]2O)[C@H](O)[C@H](O)[C@H]1O`, the cell viability rises from 103% to 110%.

Compared with `CC(C)=CCc1c(O)cc2occ(-c3ccc4c(c3)OCO4)c(=O)c2c1O`, `CC(C)=CCC1=C(O)C(=O)c2ccccc2C1=O` is higher in cell viability: 100% for the first, 118% for the second.

Going from `C[C@@H]1CC[C@H]2[C@](C)(CO)[C@@H](O)CC[C@]2(C)[C@@]12CC[C@@](CO)(CCO)O2` to `COC(=O)CC[C@@H](C)[C@H]1CC[C@H]2[C@@H]3[C@H](O)C[C@@H]4C[C@H](O)CC[C@]4(C)[C@H]3C[C@H](O)[C@]12C`, the cell viability rises from 89.3% to 95.2%.

Going from `Sc1nc2ccccc2s1` to `COC(=O)C(O)c1ccccc1` (stereo not given), the cell viability falls from 115% to 106%.

Going from `C=CC(C)(O)CCC1C(=C)CC(O)C2C(C)(C)CCCC12C` (stereo not given) to `CC1=CC(=O)[C@H]2C(C)(C)CCC[C@]2(C)[C@@]1(O)CCc1ccoc1`, the cell viability rises from 105% to 110%.

First: CC[C@]1(O)C[C@@H]2CN(CCc3c([nH]c4ccccc34)[C@@](C(=O)OC)(c3cc4c(cc3OC)N(C)[C@H]3[C@@](O)(C(=O)OC)[C@H](OC(C)=O)[C@]5(CC)C=CCN6CC[C@]43[C@@H]65)C2)C1
Second: CC[C@]1(O)C[C@H]2CN(CCc3c([nH]c4ccccc34)[C@@](C(=O)OC)(c3cc4c(cc3OC)N(C=O)[C@H]3[C@@](O)(C(=O)OC)[C@H](OC(C)=O)[C@]5(CC)C=CCN6CC[C@]43[C@@H]65)C2)C1 [Vincristine Sulfate]
The cell viability of the first is lower: 7.14% for the first, 7.83% for the second.

Going from `CC[C@]1(O)C[C@@H]2CN(CCc3c([nH]c4ccccc34)[C@@](C(=O)OC)(c3cc4c(cc3OC)N(C)[C@H]3[C@@](O)(C(=O)OC)[C@H](OC(C)=O)[C@]5(CC)C=CCN6CC[C@]43[C@@H]65)C2)C1` [Vinblastine] to `CC[C@]1(O)C[C@H]2CN(CCc3c([nH]c4ccccc34)[C@@](C(=O)OC)(c3cc4c(cc3OC)N(C=O)[C@H]3[C@@](O)(C(=O)OC)[C@H](OC(C)=O)[C@]5(CC)C=CCN6CC[C@]43[C@@H]65)C2)C1`, the cell viability rises from 8.43% to 11.3%.

Going from `CC(C)c1c(O)ccc2c1CC[C@H]1C(C)(C)CCC[C@]21C` to `CC(C)CCC[C@@H](C)[C@H]1CC[C@H]2[C@@H]3CC[C@H]4C[C@H](O)CC[C@]4(C)[C@H]3CC[C@]12C`, the cell viability rises from 90.4% to 110%.

Compared with `O=c1cc(-c2ccc(O)cc2)oc2cc(O[C@@H]3O[C@H](CO)[C@@H](O)[C@H](O)[C@H]3O[C@@H]3OC[C@](O)(CO)[C@H]3O)cc(O)c12`, `COc1c(-c2coc3cc4c(cc3c2=O)CC(OC(C)=O)C(C)(C)O4)ccc2c1C=CC(C)(C)O2` (stereo not given) is lower in cell viability: 119% for the first, 88.7% for the second.

Compared with `N=C(N)NC(=N)Nc1ccccc1`, `CCC(C(N)=O)c1ccccc1` (stereo not given) is higher in cell viability: 99.7% for the first, 109% for the second.

Compared with `O=C(O)c1nc2cc(Cl)c(Cl)cc2nc1O`, `CC(=O)NCC(=O)N1[C@@H]2CC[C@H]1c1ccc(Nc3ncc(C(F)(F)F)c(NC4CCC4)n3)cc12` is lower in cell viability: 98.3% for the first, 20.2% for the second.

Going from `Cc1ccc(S(=O)(=O)C=CC#N)cc1` to `Cc1ccc(O)c([C@H](CCN(C(C)C)C(C)C)c2ccccc2)c1`, the cell viability rises from 1.01% to 92.5%.

First: C=CC[S+]([O-])C[C@H](N)C(=O)O (mixture of isomers)
Second: N[C@@H](CSCSC[C@H](N)C(=O)O)C(=O)O
The cell viability of the first is lower: 89.6% for the first, 99.3% for the second.

Going from `CCN(CC)C(=S)SSC(=S)N(CC)CC` to `CCCCOc1ccc(C(=O)CCN2CCCCC2)cc1`, the cell viability rises from 5.82% to 104%.

First: CCN(CC)C(=S)SSC(=S)N(CC)CC [Disulfiram (Antabuse)]
Second: C[C@H]1CC2C3CCC4=CC(=O)C=C[C@]4(C)[C@@]3(F)[C@@H](O)C[C@]2(C)[C@@]1(O)C(=O)COP(=O)(O)O (stereo not given in full)
The cell viability of the first is lower: 1.33% for the first, 72.3% for the second.

Compared with `C[C@@H]1CCN(C(=O)CC#N)C[C@@H]1N(C)c1ncnc2[nH]ccc12`, `CN(c1ncccc1CNc1nc(Nc2ccc3c(c2)CC(=O)N3)ncc1C(F)(F)F)S(C)(=O)=O` is lower in cell viability: 72.1% for the first, 58.6% for the second.

Compared with `CNC(=O)c1ccccc1Sc1ccc2c(/C=C/c3ccccn3)n[nH]c2c1` [Axitinib], `CS(=O)(=O)c1cccc(CNc2nc(Nc3ccc4c(c3)CCC(=O)N4)ncc2C(F)(F)F)c1` is higher in cell viability: 19.1% for the first, 83.3% for the second.

Work on `Cc1cnc(Nc2ccc(OCCN3CCCC3)cc2)nc1Nc1cccc(S(=O)(=O)NC(C)(C)C)c1` yielded a cell viability of 13%.

Source: the supplement of paper PMC11150407
